Results published in PubChem BioAssay (NCATS).
Results filed as inconclusive are left out. Where a call stands in place of a potency, no number is given. Active and inactive are the calls of the source. The call rests on the fitted dose curve; in most records, active means well fitted inhibition curve with a large enough effect; inconclusive means small, poorly fitted or top-dose-only effect; inactive means flat fitted curve, though single readings scatter.

Each compound was assayed against Calcium and integrin-binding protein 1 (Homo sapiens) (UniProt Q99828) (assay: Primary qHTS for Identification of Calcium Integrin Binding Protein 1 (CIB1) Competitor (AID 1508620;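 further: GST tagged CIB1 binding a fluorescein labelled alphaIIb integrin peptide tracer; top concentration of the series differs between compounds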)). Settings: CIB1-GST / FITC-alphaIIb peptide fluorescence polarization; series mostly up to 114 µM.
Calcium and integrin-binding protein 1 (Homo sapiens), sequence (Q99828 whole entry, looked up): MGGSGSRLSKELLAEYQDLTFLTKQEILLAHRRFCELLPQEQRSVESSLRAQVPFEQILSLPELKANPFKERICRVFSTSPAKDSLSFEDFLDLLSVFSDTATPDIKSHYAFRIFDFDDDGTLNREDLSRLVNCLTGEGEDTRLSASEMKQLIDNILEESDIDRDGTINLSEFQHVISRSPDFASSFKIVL
How it was run: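 CIB1-GST (1 uM final) and compound incubated 15 min at room temperature before adding FITC-alphaIIb peptide tracer (100 nM final). Competition for binding read by fluorescence polarization (ex 480, em 540) after another 15 min at room temperature.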

Structure (SMILES) | Potency
CC1=C(C(=O)O)/C(=C\CO[C@@H]2O[C@H](CO)[C@@H](O)[C@H](O)[C@H]2O)C(OC(=O)/C=C\c2ccc(O)cc2)C1 (stereo partly drawn) | inactive
O=C1NC(=O)C(c2cn(-c3ccccc3)nc2-c2ccc(F)cc2)N1 (stereo not drawn) | inactive
CC(=O)O[C@@](C)(C(=O)/C=C/C(C)(C)O)[C@H]1[C@H](O)C[C@@]2(C)[C@@H]3CC=C4[C@@H](C=C(O)C(=O)C4(C)C)[C@]3(C)C(=O)C[C@]12C | inactive
